Results filed as inconclusive are left out. Calls of active or inactive are those of the source. Calls follow the shape of the dose curve; as a rule, active = well fitted curve in the direction sought with a large enough effect; inconclusive = small, poorly fitted or top-dose-only effect, or another doubt; inactive = no such curve, though single readings can be large; an effect the other way counts as inactive or inconclusive. Where a SMILES comes first, the peptide text is derived from it. Bridges are numbered along the chain shown (N, C = ends). [ ]: non-standard residue; d: D form. The star is where a group is joined. X2 = CC[C@H](C)CCCCC(=O)*; Dab = NCC[C@H](N)C(=O)O
Legend:
[1] = qHTS assay to identify small molecule inhibitors of chordoma cells - UCH-1 (AID 1259355); also: nearly all actives have a fitted effect of over 55% in size
Outline: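 A 48hr growth-inhibition format: each drug tested at 15 concentrations together with added auranofin, camptothecin, doxorubicin, rubitecan and topotecan, with cell viability quantified as CellTiter-Glo luminescence.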

[2] = qHTS assay to identify small molecule inhibitors of chordoma cells - UCH-2 (AID 1259356); also: series mostly up to about 46 µM
[3] = P-glycoprotein substrates identified in KB-8-5-11 adenocarcinoma cell line, qHTS therapeutic library screen (AID 1346987); details: outcome: dose series up to 44.5 µM unless noted; also: series mostly up to about 44 µM; nearly all actives have a fitted effect of over 65% in size
Outline: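 Human cervical adenocarcinoma KB-8-5-11 cells, selected in colchicine to over-express P-gp and assayed without it, were exposed for 72 h to titrated compounds. An ATP-based luminescent viability signal gave AC50.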

Measured: Potency

O=P(O)(O)OC[C@H](O)CO
inactive: all assays above

O=C1c2ccccc2C(=O)C1c1ccc(Cl)cc1
inactive: all assays above

O=C(OCc1ccccc1)c1cccnc1
inactive: all assays above

CC(C)O
inactive: all assays above

C/C(=C\C(=O)OCCCCCCCCC(=O)O)C[C@@H]1OC[C@H](C[C@@H]2O[C@H]2[C@@H](C)[C@H](C)O)[C@@H](O)[C@H]1O
inactive: all assays above

COc1cc2c(cc1OC)[C@@H](Cc1cc(OC)c(OC)c(OC)c1)[N+](C)(CCCOC(=O)CC/C=C/CCC(=O)OCCC[N+]1(C)CCc3cc(OC)c(OC)cc3[C@H]1Cc1cc(OC)c(OC)c(OC)c1)CC2 (some centres not stated)
inactive: all assays above

CC(=O)N[C@@H]([C@@H](O)[C@H](O)[C@H](O)CO)[C@@H](O)CC(=O)C(=O)O
inactive: all assays above

CC(C)CCC[C@@H](C)[C@H]1CC[C@H]2[C@@H]3CC=C4C[C@@H](O)CC[C@]4(C)[C@H]3CC[C@]12C
inactive: all assays above

Cc1ncc[nH]1
inactive: all assays above

CO[C@H]1C[C@H](O[C@H]2[C@H](C)[C@@H](O[C@@H]3O[C@H](C)C[C@H](N(C)C)[C@H]3O)[C@@H](C)C[C@]3(CO3)C(=O)[C@H](C)[C@@H](O)[C@@H](C)[C@@H](C)OC(=O)[C@@H]2C)O[C@@H](C)[C@@H]1O
inactive: all assays above

OCl
inactive: all assays above

OC[C@@H](O)C(O)[C@H](O)CO
inactive: all assays above

CC[C@H](C)CCCCC(=O)N[C@@H](CCN)C(=O)N[C@H](C(=O)N[C@@H](CCN)C(=O)N[C@H]1CCNC(=O)[C@@H]([C@H](C)O)NC(=O)[C@H](CCN)NC(=O)[C@H](CCN)NC(=O)[C@H](CC(C)C)NC(=O)[C@@H](CC(C)C)NC(=O)[C@H](CCN)NC1=O)[C@@H](C)O (X2-[Dab]T[Dab][Dab][Dab][dL]L[Dab][Dab][dT]; lactam 4-C)
inactive: all assays above

CO
inactive: all assays above

CNC(=O)[C@H](Cc1c[nH]c2ccccc12)NC(=O)[C@@H](CC(=O)NO)CC(C)C
inactive: all assays above

OC/C=C/c1ccccc1
inactive: all assays above

CCC(C)[C@@H](N)C(=O)O (some centres not stated)
inactive: all assays above

CN1CCC(OC(=O)C(Oc2ccc(Cl)cc2)Oc2ccc(Cl)cc2)CC1
inactive: all assays above

CCCCCCCCCCCCCCCC(=O)OC[C@H](COP(=O)([O-])OCC[N+](C)(C)C)OC(=O)CCCCCCCCCCCCCCC
inactive: all assays above

From PubChem BioAssay (NCATS)
